# In the supplement of paper PMC8728848:
# The full list was thinned out, with the strongest signals kept by preference.
# B1: CrataBL (Crataeva tapia), C0HJA4 (protein)
# chain: AILTGVPYYILPSTSRAGFSPDNLRKNTSQLSCPLDLITQLRFPRRIGVPVIFTPQNSSLKVVPLSHNLNIHTCSDLWFCPESKIWTVKSSLTHGGSVVTTGGTFRSLGSWFRIERHGDSYKLVHCPRGSTPCRDVGIETVGGGGRRYLAPRDRPLAVRFTRASG
# How the values were obtained:
# Assay in all cases: glycan array binding signal (z-score within array); higher = stronger binding
# Settings in all cases: glycan notation: IUPAC condensed, linker removed
# [1] = target: Fuc(a1-2)Gal(b1-3)GlcNAc(b1-3)GalNAc
# In short: (§1)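 Columns mapping to the same glycan were averaged after glycan names were converted to IUPAC-condensed notation. The data come from 3228 arrays in the Consortium for Functional Glycomics database, limited to those with an available protein sequence. Binding is reported as a within-array Z-score averaged across arrays of one protein sequence and across linkers.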
# Fuc(a1-2)Gal(b1-4)GlcNAc = target: Fuc(a1-2)Gal(b1-4)GlcNAc
# In short: as §1
# [2] = target: Fuc(a1-2)Gal(b1-4)GlcNAc(b1-3)Gal(b1-4)GlcNAc
# In short: as §1
# [3] = target: Fuc(a1-2)Gal6S(b1-3)GlcNAc6S
# In short: as §1
# [4] = target: Fuc(a1-2)[Gal(a1-3)]Gal(b1-4)[Fuc(a1-3)]GlcNAc(b1-3)GalNAc
# In short: as §1
# [5] = target: Fuc(a1-2)[GalNAc(a1-3)]Gal(b1-4)GlcNAc(b1-2)Man
# In short: as §1
# [6] = target: Fuc(a1-3)[Gal(b1-4)]GlcNAc(b1-2)Man(a1-3)[Fuc(a1-3)[Gal(b1-4)]GlcNAc(b1-2)Man(a1-6)]Man(b1-4)GlcNAc(b1-4)GlcNAc
# In short: as §1
# [7] = target: Fuc(a1-3)[Gal(b1-4)]GlcNAc(b1-6)[Gal(b1-3)GlcNAc(b1-3)]Gal(b1-4)Glc
# In short: as §1
# [8] = target: Fuc(a1-3)[GalNAc(b1-4)]GlcNAc6S
# In short: as §1
# [9] = target: Gal(a1-3)Gal(b1-3)GlcNAc(b1-3)GalNAc
# In short: as §1
# Gal(a1-3)Gal(b1-4)Glc = target: Gal(a1-3)Gal(b1-4)Glc
# In short: as §1
# [10] = target: Gal(a1-4)Gal(b1-3)GlcNAc(b1-2)Man(a1-3)[Gal(a1-4)Gal(b1-3)GlcNAc(b1-2)Man(a1-6)]Man(b1-4)GlcNAc(b1-4)GlcNAc
# In short: as §1
# Gal(b1-3)GlcNAc(b1-2)Man = target: Gal(b1-3)GlcNAc(b1-2)Man
# In short: as §1
# [11] = target: Gal(b1-3)[Fuc(a1-4)]GlcNAc(b1-3)Gal(b1-3)[Fuc(a1-4)]GlcNAc
# In short: as §1
# [12] = target: Gal(b1-3)[Neu5Ac(b2-6)]GalNAc
# In short: as §1
# [13] = target: Gal(b1-4)GlcNAc(b1-2)Man(a1-3)[Gal(b1-4)GlcNAc(b1-2)Man(a1-6)][GlcNAc(b1-4)]Man(b1-4)GlcNAc(b1-4)[Fuc(a1-6)]GlcNAc
# In short: as §1
# [14] = target: Gal(b1-4)GlcNAc(b1-2)[Gal(b1-4)GlcNAc(b1-4)]Man(a1-3)[GlcNAc(b1-4)][Gal(b1-4)GlcNAc(b1-2)Man(a1-6)]Man(b1-4)GlcNAc(b1-4)GlcNAc
# In short: as §1
# [15] = target: Gal(b1-4)GlcNAc(b1-3)Gal(b1-4)GlcNAc(b1-2)Man(a1-3)[Gal(b1-4)GlcNAc(b1-3)Gal(b1-4)GlcNAc(b1-2)Man(a1-6)]Man(b1-4)GlcNAc(b1-4)[Fuc(a1-6)]GlcNAc
# In short: as §1
# [16] = target: Gal(b1-4)GlcNAc(b1-3)Gal(b1-4)GlcNAc(b1-3)Gal(b1-4)GlcNAc(b1-3)Gal(b1-4)GlcNAc(b1-3)Gal(b1-4)GlcNAc(b1-2)Man(a1-3)[Gal(b1-4)GlcNAc(b1-3)Gal(b1-4)GlcNAc(b1-3)Gal(b1-4)GlcNAc(b1-3)Gal(b1-4)GlcNAc(b1-3)Gal(b1-4)GlcNAc(b1-2)Man(a1-6)]Man(b1-4)GlcNAc(b1-4)GlcNAc
# In short: as §1
# [17] = target: Gal(b1-4)GlcNAc(b1-3)Gal(b1-4)GlcNAc(b1-3)Gal(b1-4)GlcNAc(b1-3)Gal(b1-4)GlcNAc(b1-3)Gal(b1-4)GlcNAc(b1-2)Man(a1-3)[Gal(b1-4)GlcNAc(b1-3)Gal(b1-4)GlcNAc(b1-3)Gal(b1-4)GlcNAc(b1-3)Gal(b1-4)GlcNAc(b1-3)Gal(b1-4)GlcNAc(b1-2)Man(a1-6)]Man(b1-4)GlcNAc(b1-4)[Fuc(a1-6)]GlcNAc
# In short: as §1
# [18] = target: Gal(b1-4)GlcNAc(b1-6)[Gal(b1-4)GlcNAc(b1-3)]GalNAc
# In short: as §1
# Gal3S(b1-4)GlcNAc = target: Gal3S(b1-4)GlcNAc
# In short: as §1
# [19] = target: Gal3S(b1-4)[Fuc(a1-3)]GlcNAc6S
# In short: as §1
# Gal3S4S(b1-4)GlcNAc = target: Gal3S4S(b1-4)GlcNAc
# In short: as §1
# Gal3S6S(b1-4)GlcNAc = target: Gal3S6S(b1-4)GlcNAc
# In short: as §1
# Gal3S6S(b1-4)GlcNAc6S = target: Gal3S6S(b1-4)GlcNAc6S
# In short: as §1
# Gal6S(b1-3)GlcNAc6S = target: Gal6S(b1-3)GlcNAc6S
# In short: as §1
# Gal6S(b1-4)Glc6S = target: Gal6S(b1-4)Glc6S
# In short: as §1
# Gal6S(b1-4)GlcNAc6S = target: Gal6S(b1-4)GlcNAc6S
# In short: as §1
# [20] = target: GalNAc3S(b1-4)[Fuc(a1-3)]GlcNAc
# In short: as §1
# GalNAc4S6S(b1-4)GlcNAc = target: GalNAc4S6S(b1-4)GlcNAc
# In short: as §1
# [21] = target: GlcNAc(a1-4)Gal(b1-3)GlcNAc
# In short: as §1
# [22] = target: GlcNAc(b1-2)Man(a1-3)[GlcNAc(b1-4)][GlcNAc(b1-2)Man(a1-6)]Man(b1-4)GlcNAc(b1-4)GlcNAc
# In short: as §1
# [23] = target: GlcNAc(b1-3)Gal(b1-4)GlcNAc(b1-3)Gal(b1-4)GlcNAc(b1-2)Man(a1-3)[GlcNAc(b1-3)Gal(b1-4)GlcNAc(b1-3)Gal(b1-4)GlcNAc(b1-2)Man(a1-6)]Man(b1-4)GlcNAc(b1-4)[Fuc(a1-6)]GlcNAc
# In short: as §1
# [24] = target: GlcNAc(b1-4)GlcNAc(b1-4)GlcNAc(b1-4)GlcNAc(b1-4)GlcNAc
# In short: as §1
# [25] = target: GlcNAc(b1-4)[GlcNAc(b1-6)]GalNAc
# In short: as §1
# Kdn(a2-3)Gal(b1-3)GalNAc = target: Kdn(a2-3)Gal(b1-3)GalNAc
# In short: as §1
# Kdn(a2-3)Gal(b1-4)Glc = target: Kdn(a2-3)Gal(b1-4)Glc
# In short: as §1
# Man(a1-2)Man(a1-3)Man = target: Man(a1-2)Man(a1-3)Man
# In short: as §1
# [26] = target: Neu5Ac(a2-3)Gal(b1-3)GalNAc
# In short: as §1
# [27] = target: Neu5Ac(a2-3)Gal(b1-3)GlcNAc(b1-4)Gal(b1-4)Glc
# In short: as §1
# [28] = target: Neu5Ac(a2-3)Gal(b1-4)GlcNAc(b1-2)[Neu5Ac(a2-3)Gal(b1-4)GlcNAc(b1-6)]Man(a1-6)[Neu5Ac(a2-3)Gal(b1-4)GlcNAc(b1-2)Man(a1-3)][GlcNAc(b1-4)]Man(b1-4)GlcNAc(b1-4)GlcNAc
# In short: as §1
# [29] = target: Neu5Ac(a2-3)Gal(b1-4)GlcNAc(b1-3)Gal(b1-4)GlcNAc(b1-3)Gal(b1-4)GlcNAc
# In short: as §1
# [30] = target: Neu5Ac(a2-3)Gal(b1-4)GlcNAc(b1-3)Gal(b1-4)GlcNAc(b1-3)Gal(b1-4)GlcNAc(b1-2)Man(a1-3)[Neu5Ac(a2-3)Gal(b1-4)GlcNAc(b1-3)Gal(b1-4)GlcNAc(b1-3)Gal(b1-4)GlcNAc(b1-2)Man(a1-6)]GalNAc
# In short: as §1
# [31] = target: Neu5Ac(a2-3)Gal(b1-4)GlcNAc(b1-3)[Neu5Ac(a2-3)Gal(b1-4)GlcNAc(b1-6)]GalNAc
# In short: as §1
# [32] = target: Neu5Ac(a2-3)Gal(b1-4)GlcNAc6S
# In short: as §1
# [33] = target: Neu5Ac(a2-3)Gal(b1-4)[Fuc(a1-3)]GlcNAc(b1-3)Gal
# In short: as §1
# [34] = target: Neu5Ac(a2-3)Gal(b1-4)[Fuc(a1-3)]GlcNAc(b1-3)Gal(b1-4)[Fuc(a1-3)]GlcNAc(b1-3)Gal(b1-4)[Fuc(a1-3)]GlcNAc
# In short: as §1
# [35] = target: Neu5Ac(a2-6)Gal(b1-4)GlcNAc(b1-2)Man(a1-6)[Gal(b1-4)GlcNAc(b1-2)Man(a1-3)]Man(b1-4)GlcNAc(b1-4)GlcNAc
# In short: as §1
# [36] = target: Neu5Ac(a2-8)Neu5Ac(a2-3)[GalNAc(b1-4)]Gal(b1-4)Glc
# In short: as §1
# [37] = target: Neu5Ac(b2-6)Gal(b1-4)GlcNAc
# In short: as §1
binder,measurement,setting,value
B1,glycan array binding signal (z-score),[1],-0.444
same,glycan array binding signal (z-score),Fuc(a1-2)Gal(b1-4)GlcNAc,-0.486
same,glycan array binding signal (z-score),[2],-0.497
same,glycan array binding signal (z-score),[3],5.81
same,glycan array binding signal (z-score),[4],-0.054
same,glycan array binding signal (z-score),[5],-0.507
same,glycan array binding signal (z-score),[6],-0.41
same,glycan array binding signal (z-score),[7],-0.443
same,glycan array binding signal (z-score),[8],0.386
same,glycan array binding signal (z-score),[9],-0.383
same,glycan array binding signal (z-score),Gal(a1-3)Gal(b1-4)Glc,-0.243
same,glycan array binding signal (z-score),[10],-0.451
same,glycan array binding signal (z-score),Gal(b1-3)GlcNAc(b1-2)Man,-0.207
same,glycan array binding signal (z-score),[11],-0.412
same,glycan array binding signal (z-score),[12],-0.333
same,glycan array binding signal (z-score),[13],-0.533
same,glycan array binding signal (z-score),[14],-0.465
same,glycan array binding signal (z-score),[15],-0.376
same,glycan array binding signal (z-score),[16],-0.247
same,glycan array binding signal (z-score),[17],-0.276
same,glycan array binding signal (z-score),[18],-0.237
same,glycan array binding signal (z-score),Gal3S(b1-4)GlcNAc,-0.021
same,glycan array binding signal (z-score),[19],5.22
same,glycan array binding signal (z-score),Gal3S4S(b1-4)GlcNAc,2.38
same,glycan array binding signal (z-score),Gal3S6S(b1-4)GlcNAc,3.14
same,glycan array binding signal (z-score),Gal3S6S(b1-4)GlcNAc6S,11.7
same,glycan array binding signal (z-score),Gal6S(b1-3)GlcNAc6S,6.61
same,glycan array binding signal (z-score),Gal6S(b1-4)Glc6S,2.96
same,glycan array binding signal (z-score),Gal6S(b1-4)GlcNAc6S,5.29
same,glycan array binding signal (z-score),[20],0.423
same,glycan array binding signal (z-score),GalNAc4S6S(b1-4)GlcNAc,5.23
same,glycan array binding signal (z-score),[21],-0.374
same,glycan array binding signal (z-score),[22],-0.23
same,glycan array binding signal (z-score),[23],-0.076
same,glycan array binding signal (z-score),[24],-0.186
same,glycan array binding signal (z-score),[25],-0.434
same,glycan array binding signal (z-score),Kdn(a2-3)Gal(b1-3)GalNAc,0.64
same,glycan array binding signal (z-score),Kdn(a2-3)Gal(b1-4)Glc,0.084
same,glycan array binding signal (z-score),Man(a1-2)Man(a1-3)Man,-0.472
same,glycan array binding signal (z-score),[26],0.131
same,glycan array binding signal (z-score),[27],-0.112
same,glycan array binding signal (z-score),[28],-0.386
same,glycan array binding signal (z-score),[29],-0.389
same,glycan array binding signal (z-score),[30],2.17
same,glycan array binding signal (z-score),[31],0.163
same,glycan array binding signal (z-score),[32],2.07
same,glycan array binding signal (z-score),[33],-0.448
same,glycan array binding signal (z-score),[34],-0.51
same,glycan array binding signal (z-score),[35],0.067
same,glycan array binding signal (z-score),[36],0.475
same,glycan array binding signal (z-score),[37],-0.387
